For 6 compounds, Potency, activity change, negative = cytotoxicity and max response results are on record in PubChem BioAssay (NCATS).

The nature of experiment [1]: Cell Viability - Hek293 (AID 427;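 active = compounds whose dose-response curve shows a full or clear partial loss of cell viability, called from curve shape rather than a numeric limit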;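 also: potency is read from the fitted curve at half-maximal effect; cells exposed to compound for 40 hours at 37 °C before reading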). To be noted: qHTS. The method in brief:
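HEK293 cells in complete medium were exposed to compound for 40 hr at 37 °C, then cellular ATP was read by CellTiter-Glo luminescence. Data were normalized to DMSO (basal) and 100 uM tamoxifen (100% inhibition), and AC50 came from Hill fits.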

Experiment [2] in a line: Cell Viability - SK-N-SH (AID 435; calls by dose curve;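 also: potency is read from the fitted curve at half-maximal effect; compound exposure lasted 40 h at 37 °C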). To be noted: SK-N-SH neuroblastoma cell viability qHTS. The method in brief: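 CellTiter-Glo ATP luminescence, 20 min RT read; cells pre-plated 5 hr, compound 40 hr at 37 °C, 1500 cells/well, complete medium. Normalized DMSO = 0, 100 uM tamoxifen = 100% inhibition; Hill-fit AC50.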
A general note: Quantitative high-throughput screening tests each substance at several concentrations.

Experiment [3] in a line: Cell Viability - N2a (AID 540).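 Also: plate controls were DMSO alone for no effect and tamoxifen control for full effect; nearly all actives have a fitted effect of over 45% in size.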 To be noted: N2a mouse neuroblastoma cell viability; activity change, negative = cytotoxicity: at 92.2 µM (top of the series). A digest of the protocol:
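Mouse neuroblastoma N2a cells (1500/well) were preincubated 5 hr at 37 °C, then exposed to compounds for 40 hr at 37 °C in complete medium. Viability was read as intracellular ATP by CellTiter-Glo luminescence; AC50 from Hill fits.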

Experiment [4] is described as follows: Cell Viability - H-4-II-E (AID 543). Also: % is scaled to controls: 0 for no effect and ±100 for the full control effect; nearly all actives have a fitted effect of over 35% in size. To be noted: H-4-II-E rat hepatoma viability; series mostly up to 92.2 µM. A digest of the protocol:
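Rat hepatoma H-4-II-E cells (1500/well) were plated, incubated 5 hr at 37 °C, then exposed to compounds for 40 hr at 37 °C. Cellular ATP was read by CellTiter-Glo luminescence; AC50 came from Hill-equation fits of concentration-response data.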

Experiment [5] can be described thus: Cell Viability - SH-SY5Y (AID 544).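 Also: 0% = DMSO alone and -100% = 100 µM tamoxifen; nearly all actives have a fitted effect of over 55% in size.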 To be noted: SH-SY5Y neuroblastoma cell viability; viability change, negative = cytotoxic: at 92.2 µM (top of the series). A digest of the protocol:
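Human neuroblastoma SH-SY5Y cells (1500/well) in complete medium were exposed to compounds for 40 hr at 37 °C; intracellular ATP was then quantified by CellTiter-Glo luminescence after 20 min at room temperature. AC50 came from Hill-equation concentration-response fits.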

The nature of experiment [6]: Cell Viability - LYMP2-001 (AID 921).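 Also: 0% = DMSO only and full inhibition = tetraoctylammonium bromide control wells; nearly all actives have a fitted effect of over 70% in size.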 To be noted: LYMP2-001 lymphoblastoid cell viability; series mostly up to 92.2 µM. A digest of the protocol:
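CellTiter-Glo luminescence (intracellular ATP) after 24 hr compound exposure at 37 C, 2500 lymphoblastoid cells/well in complete medium. AC50 fitted with standard Hill equation; tetraoctylammonium bromide positive control.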

A short description of experiment [7]: Cell Viability - LYMP2-005 (AID 967).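 Also: plate controls were DMSO only for no effect and 92 µM tetraoctylammonium bromide control for full effect.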 To be noted: LYMP2-005 lymphoblastoid cell viability; series mostly up to 92.2 µM. A digest of the protocol: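 Steps: seed 2500 LYMP2-005 cells/well, incubate 5 h at 37 C, add compound, incubate 24 h at 37 C, add CellTiter-Glo, wait 30 min at RT, read luminescence. Concentration-response data fitted to Hill equation for AC50.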

A short description of experiment [8]: Cell Viability - LYMP2-009 (AID 968).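 Also: 0% = DMSO alone and the full-kill end = tetraoctylammonium bromide at 92 µM; nearly all actives have a fitted effect of over 55% in size.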 To be noted: LYMP2-009 lymphoblastoid cell viability; series mostly up to 92.2 µM.
Experiment [9] in a line: Cell Viability - LYMP2-015 (AID 971).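 Also: 0% = DMSO only and full effect = 92 µM tetraoctylammonium bromide; nearly all actives have a fitted effect of over 55% in size.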 To be noted: LYMP2-015 lymphoblastoid cell viability; series mostly up to 92.2 µM. A digest of the protocol: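 Human lymphoblastoid cells (2500/well) in complete medium were preincubated 5 hr at 37 C, then compound-treated 24 hr at 37 C. Intracellular ATP was read by CellTiter-Glo luminescence after 30 min at room temperature; AC50 came from Hill-equation concentration-response fits.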

Experiment [10] in a line: Cell Viability - LYMP2-019 (AID 973).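 Also: 0% = DMSO alone and full effect = 92 µM tetraoctylammonium bromide; nearly all actives have a fitted effect of over 55% in size.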 To be noted: LYMP2-019 lymphoblastoid cell line viability; series mostly up to 92.2 µM. A digest of the protocol:
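Human lymphoblastoid cells were seeded at 2500 cells/well, preincubated 5 hr at 37 C, then exposed to compounds for 24 hr at 37 C in complete medium. Intracellular ATP was measured by CellTiter-Glo luminescence; AC50 from Hill fits.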

Experiment [11] in a line: Cell Viability - LYMP2-021 (AID 974). To be noted: LYMP2-021 lymphoblastoid cells viability; series mostly up to 92.2 µM. A digest of the protocol:
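Human lymphoblastoid cells (2500/well) were preincubated 5 hr at 37 C, then exposed to compounds for 24 hr at 37 C in complete medium. Intracellular ATP was read by CellTiter-Glo luminescence; AC50 came from Hill-equation fits of concentration-response data.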

A short description of experiment [12]: Cell Viability - LYMP2-002 (AID 977).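 Also: compound exposure lasted 24 h at 37 °C; plate controls were DMSO only for no effect and 92 µM tetraoctylammonium bromide for full effect.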 To be noted: LYMP2-002 lymphoblastoid cell viability, qHTS; series mostly up to 92.2 µM. The method in brief:
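Cytotoxicity is scored as concentration-dependent loss of cellular ATP in a human lymphoblastoid line after 24 hr compound treatment at 37 C. AC50 is obtained by modelling concentration-response data with the Hill equation.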

The nature of experiment [13]: Cell Viability - LYMP2-010 (AID 981). To be noted: LYMP2-010 lymphoblastoid cell viability, qHTS; series mostly up to 92.2 µM. The method in brief:
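Human lymphoblastoid LYMP2-010 cells (2500/well) were preincubated 5 hr at 37 C, then exposed to compounds for 24 hr at 37 C in complete medium. Intracellular ATP was measured by CellTiter-Glo luminescence after 30 min at room temperature; AC50 from Hill-fitted concentration-response.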

A short description of experiment [14]: Cell Viability - LYMP2-012 (AID 982). To be noted: LYMP2-012 lymphoblastoid cell viability qHTS; series mostly up to 92.2 µM.
Experiment [15] in a line: qHTS assay for small molecule agonists of retinoid X receptor alpha signaling (AID 588544). To be noted: HEK293T RXRa-UAS-bla, beta-lactamase reporter, 18 h; 530 nm emission.
A short description of experiment [16]: qHTS assay for small molecule antagonists of retinoid X receptor alpha signaling (AID 588546; active = well fitted inhibition curve with a large enough effect in the signal ratio, with a control signal flat, not every such curve was filed as active; the % refers to the signal ratio;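 also: cells stimulated with 9-cis-retinoic acid as agonist; % is scaled to controls: 0 for no effect and ±100 for the full control effect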). To be noted: HEK293T RXRa-UAS-bla, beta-lactamase ratio, antagonist mode; measured here: W530 green channel, cytotoxicity proxy. A digest of the protocol:
(§1)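 Beta-lactamase reporter inhibition, read as CCF4 fluorescence ratio (ex 405, em 460/530 nm) after 2 h at RT. HEK293T UAS-bla cells, 2500/well, were stimulated with 9-cis-RA at 500 or 100 nM final alongside test compound for 18 h at 37 C.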

The target in experiment [17] is Retinoic acid receptor RXR-alpha (Homo sapiens) (UniProt P19793). Described as above. To be noted: HEK293T RXRa-UAS-bla, beta-lactamase ratio, antagonist mode. The method in brief: as §1
Sequence of Retinoic acid receptor RXR-alpha (Homo sapiens) (P19793 whole entry, looked up): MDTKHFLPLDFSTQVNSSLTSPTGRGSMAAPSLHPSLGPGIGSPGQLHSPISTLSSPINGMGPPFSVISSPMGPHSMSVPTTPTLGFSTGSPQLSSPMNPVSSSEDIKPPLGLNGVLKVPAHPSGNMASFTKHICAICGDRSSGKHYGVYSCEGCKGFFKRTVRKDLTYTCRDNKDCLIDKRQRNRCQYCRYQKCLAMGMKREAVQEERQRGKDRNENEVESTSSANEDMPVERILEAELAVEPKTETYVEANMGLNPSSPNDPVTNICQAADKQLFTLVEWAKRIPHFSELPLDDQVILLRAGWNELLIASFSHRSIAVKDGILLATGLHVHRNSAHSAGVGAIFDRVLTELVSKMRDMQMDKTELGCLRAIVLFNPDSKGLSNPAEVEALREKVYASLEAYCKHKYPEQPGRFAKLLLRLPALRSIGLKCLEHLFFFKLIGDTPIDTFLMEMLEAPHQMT
Experiment [18] is described as follows: qHTS assay for small molecule disruptors of the mitochondrial membrane potential - 5 hr assay (AID 651755; calls by dose curve; also: % is scaled to controls: 0 for no effect and ±100 for the full control effect; nearly all actives have a fitted effect of over 40% in size). To be noted: JC-1-type ratio dye; series mostly up to 92.2 µM. The method in brief: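 HepG2, 2,000 cells/well, overnight attach; cpd or DMSO 5 hr, 37C/5% CO2; Mito-MPS 30 min 37C; fluor 490/535 + 540/590 nm.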
Experiment [19] is described as follows: qHTS assay for small molecule agonists of the antioxidant response element (ARE) signaling pathway measured by Nrf2-dependant transcriptional activity (AID 720636; active = well fitted curve in the direction sought with a large enough effect in the repeat runs; an effect the other way counts as inactive or inconclusive; also: % of control where 0% means no effect). To be noted: ARE-luc HepG2, Nrf2 luciferase reporter, 16 h; series mostly up to 92.4 µM. The method in brief: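 Attachment 6 hr at 37 C, then compound versus DMSO vehicle for 16 hr in ARE-luc HepG2 cells (1% dialyzed FBS); luminescence recorded 30 min after ONE-Glo addition at room temperature.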

Experiment [20] is described as follows: MultiTox-Fluor Cytotoxicity Assay - LYMP1-001 - Live Cells (AID 947).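 Also: 0% = DMSO only and full inhibition = tetraoctylammonium bromide control.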 To be noted: LYMP1-001 lymphoblastoid cells, live-cell protease fluorescence viability; series mostly up to 92.2 µM.

Results filed as inconclusive are left out. The source made the active and inactive calls. Unless noted, calls follow the shape of the dose curve; as a rule, active = well fitted curve in the direction sought with a large enough effect; inconclusive = small, poorly fitted or top-dose-only effect, or another doubt; inactive = no such curve, though single readings can be large; an effect the other way counts as inactive or inconclusive.

Consider `NC(=O)c1ccc([N+](=O)[O-])cc1`, for which the Potency in experiment [1] and in [2] was > 92 µM (inactive) throughout. Further, in [3], the activity change, negative = cytotoxicity is 4.68% (inactive). The Potency entry in [4], in experiment [5], in experiment [6], in experiment [7], in experiment [8] and in [9] was “inactive” in each case. The Potency result in [10], in [11], in experiment [12], in experiment [13], in experiment [14] and in [18] was “inactive” throughout. Besides, the Potency entry in experiment [19] was “inactive”. Moreover, the max response in experiment [15] was -9.87%; in [16], -6.07%; in [17], -5.31% (inactive).
`CCCCNCC`: the Potency in [1] and in experiment [2] was > 92 µM (inactive) in each case. Further, the activity change, negative = cytotoxicity in experiment [3] is -1.46% (inactive). The Potency result in experiment [4], in experiment [5], in experiment [6], in [20], in experiment [7] and in experiment [8] was “inactive” throughout. Moreover, the Potency result in [9], in experiment [10], in [11], in [12], in experiment [13] and in [14] was “inactive” throughout. Moreover, the Potency entry in experiment [18] and in [19] was “inactive” each time. Moreover, the max response is -3.36% in [15], -20.9% in [16] and 4.6% (inactive) in [17].
`CCCCCCc1ccc(-c2ccc(C#N)cc2)cc1`: the Potency in experiment [1] and in [2] was > 92 µM (inactive) in each case. For the same compound, the activity change, negative = cytotoxicity in experiment [3] is -10.7% (inactive). For the same compound, the Potency result in experiment [4], in [5], in [20], in experiment [7], in experiment [8] and in experiment [9] was “inactive” throughout. In addition, the Potency result in experiment [10], in experiment [11], in [12], in [13], in [14] and in experiment [18] was “inactive” in each case. The Potency entry in experiment [19] is “inactive”. Moreover, the values for the max response in experiment [15], in [16] and in experiment [17] were -25.6%, -7.3% and -14.6% (inactive), respectively.
`C=Cc1cccc(C)c1`: the Potency in [1] and in [2] was > 92 µM (inactive) in each case. For the same compound, the activity change, negative = cytotoxicity in experiment [3] is -2.59% (inactive). The Potency result in experiment [4], in experiment [5], in experiment [6], in experiment [20], in experiment [7] and in [8] was “inactive” throughout. In addition, the Potency result in experiment [9], in [10], in experiment [11], in experiment [12], in experiment [13] and in experiment [14] was “inactive” throughout. The Potency entry in experiment [18] and in experiment [19] was “inactive” in each case. Moreover, the results for the max response in experiment [15], in [16] and in [17] were -15.6%, -7.34% and -5.75% (inactive), respectively.
Take `CCCCCCN`: the Potency in experiment [1] and in experiment [2] was > 92 µM (inactive) each time. The activity change, negative = cytotoxicity in experiment [3] is -7.51% (inactive). The Potency result in experiment [4], in [5], in [6], in experiment [20], in [7] and in experiment [8] was “inactive” in each case. Moreover, the Potency result in [9], in experiment [10], in [11], in [12], in experiment [13] and in experiment [14] was “inactive” in each case. Also, the Potency entry in [18] and in [19] was “inactive” each time. For the same compound, the max response in experiment [15] is -10.9%; in experiment [16], -7.66%; in experiment [17] it was 2.42% (inactive).
With `C1CCCNCC1`, the Potency in [1] and in experiment [2] was > 92 µM (inactive) in each case. Also, in experiment [3], the activity change, negative = cytotoxicity was -7.29% (inactive). The Potency result in [4], in [5], in experiment [6], in experiment [20], in experiment [7] and in experiment [8] was “inactive” each time. Besides, the Potency entry in experiment [9], in experiment [10], in [11], in [12], in experiment [13] and in [14] was “inactive” in each case. Also, the Potency entry in experiment [18] and in experiment [19] was “inactive” each time. The max response in experiment [15] was -9.69%; in [16], -4.82%; in [17], 5.08% (inactive).
